Screening results from PubChem BioAssay.
In the library only some 5.9% were active in any assay of this set; here they are far more common.
TrxR1 substrate = is turned over as a substrate by rat TrxR1; purified TrxR1 substrate turnover, NADPH consumption readout; Potency, µM (titrated, usually from 114 µM), for the others: top-dose activity change, negative = substrate turnover; actives 0.01% (n = 390,000); AID 588456; note: potency is the fitted concentration of half-maximal effect; nearly all actives have a fitted effect of over 50% in size
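Rat TrxR1, dispensed at 90 nM, was prereduced with 400 uM NADPH (final) for 5 min at ~22 deg C, then incubated with compound 15 min before 400 uM selenite. A first-read NADPH fluorescence drop versus no-compound background flagged substrates.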
TrxR1 inh = inhibitors of rat thioredoxin reductase 1 | O89049 | recombinant rTrxR1, NADPH fluorescence consumption, selenite substrate | Potency, µM (highest dose often 114 µM), for the others: at the top dose activity change, negative = inhibition, actives largely listed as inhibitors | actives 1% (n = 390,000) | AID 588453; note: potency is the fitted concentration of half-maximal effect; nearly all actives have a fitted effect of over 65% in size
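Rat TrxR1 (90 nM in the dispensed reagent) was pre-reduced with 400 uM NADPH for 5 min at room temperature, then incubated with compound for 15 min. After 400 uM selenite was added, NADPH fluorescence (Ex 340/Em 450 nm) was followed for 8 min.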
VP16 counter = counter-screen for ROR gamma inhibitors: Gal4-VP16 reporter. Drosophila S2 Gal4-VP16 UAS-luciferase, luminescence, 20 h. Potency, µM (highest dose often 53.6 µM), without a hit: top-dose activity, negative = inhibition, most hits filed as inhibitors. actives 3.5% (n = 310,000);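 note: Gal4-VP16 expression switched on by copper sulfate through the metallothionein promoter; potency is the fitted concentration of half-maximal effect; nearly all actives have a fitted effect of over 50% in size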
RORg inh = inhibitors of mouse ROR gamma transcriptional activity | actives 5.4% (n = 310,000) | Potency, µM (highest dose often 53.6 µM), inactives show at the top dose activity change, negative = inhibition, usual class: inhibitors | Drosophila S2 Gal4-RORgamma UAS-luciferase reporter, 20 h | P51450 | AID 2551; note: potency is the fitted concentration of half-maximal effect; nearly all actives have a fitted effect of over 60% in size
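Luminescence from a UAS-regulated Photinus luciferase reporter in stably transfected Drosophila Schneider cells is measured; decreased signal marks ROR gamma inhibition. Fusion expression is induced by 700 uM copper sulfate for 20 hr.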
GALK inhibitor = galactokinase (human) inhibition. Potency, µM (highest dose often 57.5 µM), for inactives: top-dose activity change, negative = inhibition, actives largely listed as inhibitors. P51570. actives 0.007% (n = 270,000). Purified GALK, Kinase-Glo residual ATP luminescence. AID 1868; note: potency is the fitted concentration of half-maximal effect
Target sequence (P51570 whole entry, looked up): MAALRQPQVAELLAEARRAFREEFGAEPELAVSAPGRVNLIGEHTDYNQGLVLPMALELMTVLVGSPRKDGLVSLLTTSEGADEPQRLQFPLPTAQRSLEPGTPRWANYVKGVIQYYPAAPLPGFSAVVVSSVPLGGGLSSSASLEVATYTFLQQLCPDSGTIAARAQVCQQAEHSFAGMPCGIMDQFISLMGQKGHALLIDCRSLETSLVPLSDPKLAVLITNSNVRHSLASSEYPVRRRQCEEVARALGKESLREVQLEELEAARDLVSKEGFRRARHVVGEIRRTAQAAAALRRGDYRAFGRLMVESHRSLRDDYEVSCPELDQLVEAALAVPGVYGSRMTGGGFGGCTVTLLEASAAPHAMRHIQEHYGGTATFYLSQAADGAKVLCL
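Human GALK (5 nM) with 35 uM ATP and 100 uM galactose in 20 mM HEPES pH 8.0, 5 mM MgCl2, 60 mM NaCl, 1 mM DTT, 0.01% BSA. After 1 h at room temperature, leftover ATP was read by Kinase-Glo Plus luminescence.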
Coupling enz = coupling enzyme interference in Giardia aldolase counter-screen. coupling enzyme system counterscreen, AmpLite Red fluorescence. activity change, negative = inhibition, % at 58.2 µM, hits read low. actives 0.67% (n = 290,000). AID 2472; in the data active = activity change below about -30%
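First, compound is pin-transferred into glyceraldehyde-3-phosphate coupling-enzyme reagent at 57.5 uM final and held 10 min at RT. Next, substrate, coupling system and AmpLite Red are added. After 20 min RT, fluorescence (525/598 nm) is read.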
* marks the source's active call; other numbers are inactive results; ? = inconclusive; . = no result given; [ ] = dose if it differs, or a comment. Unless noted, calls come from the whole dose curve; as a rule, active = well fitted curve in the direction sought with a large enough effect; inconclusive = small, poorly fitted or top-dose-only effect, or another doubt; inactive = no such curve, though single readings can be large; an effect the other way counts as inactive or inconclusive. % is set by controls: 0 for no effect and ±100 for the full control effect.

SMILES	TrxR1 substrate	TrxR1 inh	VP16 counter	RORg inh	GALK inhibitor	Coupling enz
COc1ccc(/C(O)=C/Sc2nnc(Cc3ccccc3)o2)cc1	-10.2%	-2.6%	-1.5%	-0.2%	-1.0%	0.6
O=S(=O)(Nc1ccccc1)c1cccc2nsnc12	1.8%	5.5%	-1.1%	-20.6%	5.1%	2.3
COc1ccc(N(C(=O)c2snc(C(N)=O)c2N)C(C(=O)NC2CCCC2)c2cccs2)cc1OC (stereo not drawn)	-4.6%	4.3%	19.9%	0.1%	0.3%	0.7
CC(=Nc1cc(C(=O)c2ccccc2)ccc1N)C1=C(O)CC(C)(C)CC1=O	-3.8%	5.9%[11.4 µM]	-14.3%	21.2%	0.7%	-20.3
Cc1nc(NC(=O)CSc2nc3cccnc3n2C2CCCCC2)sc1C	4.3%	16.0%	?	-7.0%	7.4%	-0.5
CCN(Cc1nc2ccccc2c(=O)[nH]1)Cc1cc(=O)oc2cc(OC)ccc12	15.4%[57.1 µM]	-12.0%	15.8µM*	14.1µM*	-1.2%	-2.4
CCc1c(C)nc2nc(SCc3ccccc3Cl)[nH]n2c1=O	-3.5%	11.1%	25.1µM*	?	.	3.4
CCc1ccc(C(=O)/C=C2\Sc3ccccc3NC2=O)cc1	-5.9%	-4.1%	?	?	0.1%	0.8
CCCCCn1c(=O)c(-c2nc3ccccc3[nH]2)c(O)c2ccccc21	31.6%[57.1 µM]	-2.5%[57.1 µM]	7.94µM*	1.58µM*	9.7%	-0.9
Cc1ccc(S(=O)(=O)CCC(=O)Nc2cc(Cl)ccc2-n2cncn2)cc1	5.1%	12.6µM*	.	.	.	.
CC(=O)Nc1nnc(SCC(=O)Nc2ccc(N3CCOCC3)c(Cl)c2)s1	14.2%	25.1%	-3.8%	-27.2%	-0.8%	-1.1
CCC(NC(=O)Nc1ccc(O)cc1)(C(F)(F)F)C(F)(F)F	-8.8%	9.2%[57.1 µM]	4.8%	-3.4%[10 µM]	5.8%	-42.6*
CC(=O)NC(c1cccs1)c1cc(F)c2cccnc2c1O (stereo not drawn)	-0.4%	3.6%	.	.	.	.
COc1ccc(NC(=O)c2ccc(Cl)nc2)cc1S(=O)(=O)N1CCOCC1	-1.4%	7.1%	.	.	.	.
Cc1nc(NC(=O)c2cc3ccccc3o2)sc1C	3.7%	10.2%	?	10µM*	15.7%	-7.8
O=C(OCc1ccc2c(c1)OCO2)c1ccc(S(=O)(=O)N2CCCCC2)cc1	-0.4%	3.8%	-6.9%	-31.4%	0.1%	-2.1
S=C(NCc1ccc(Cl)cc1)NN1CCOCC1	15.6%[57.1 µM]	17.6%[57.1 µM]	?	10µM*	6.9%	1.0
CC(=O)NC(c1ccc2ccccc2c1)c1ccc2cccnc2c1O (stereo not drawn)	-5.1%	0.5%	1.58µM*	5.01µM*	-3.3%	0.3
COCC1CCCN(C(=O)c2cc(COc3cccc4cccnc34)on2)C1 (stereo not drawn)	9.3%	5.3%	1.4%	9.8%	-0.3%	.
O=C(COC(=O)c1cc(NS(=O)(=O)c2cccs2)ccc1O)Nc1ccccc1	-5.4%	12.5%	9.1%	?	-1.0%	2.8
CCCn1nc(C(=O)Nc2nnc(CC)s2)c2ccccc2c1=O	8.6%[57.1 µM]	12.3%[57.1 µM]	-4.9%[10 µM]	0.7%	0.5%	-2.1
O=C(O)c1ccccc1SCc1csc(-c2ccccc2)n1	2.2%	11.4%	-0.6%	19.7%	-1.1%	12.4
Cc1csc2ncnc(N3CCN(S(=O)(=O)c4cccc(C(F)(F)F)c4)CC3)c12	-1.1%	8.8%	10µM*	?	-3.4%	.
CCCCn1c(N)c(N(CC(C)C)C(=O)CC2CCCCC2)c(=O)[nH]c1=O	-5.6%	0.2%	.	.	.	.
c1ccc(CN2CCN(c3nc(-c4ccccc4)nc(-n4ccnc4)n3)CC2)cc1	-3.0%[57.1 µM]	-23.8%[57.1 µM]	?	14.1µM*	-0.1%	-2.3
SMILES	TrxR1 substrate	TrxR1 inh	VP16 counter	RORg inh	GALK inhibitor	Coupling enz
CC[n+]1c(C=C2C=C(C)OC(C)=C2)sc2ccccc21	-1.4%[57.1 µM]	16.0%[57.1 µM]	10µM*	?	1.8%	0.5
COc1cccc(Cn2c(=O)c(-c3cn(C)c4ccccc34)nc3cnc(N4CCNCC4)nc32)c1	.	.	?	20µM*	.	0.6
Cn1cnnc1SCC(=O)Nc1ccc(S(=O)(=O)N2CCOCC2)cc1	2.0%	13.9%	.	.	.	.
O=C(COc1ccc(/C=N/NC(=O)c2ccccc2)cc1)Nc1ccc([N+](=O)[O-])cc1	-6.7%	-2.8%	-9.8%	-6.5%	2.3%	-1.6
C[C@H](NC(=O)[C@H]1N2C(=O)c3ccccc3C2SC1(C)C)C(=O)NCc1ccncc1 (stereo partly drawn)	-4.0%	11.3%	1.1%	6.6%	0.0%	-1.3
COc1ccc(NS(=O)(=O)c2ccc3[nH]c4c(c3c2)CCCC4)cc1Cl	0.6%	13.4%	.	.	.	.
COC(=O)c1nn(C23CC4CC(CC(C4)C2)C3)c2c1C(=O)N(c1ccc(Br)cc1)C2=O	-10.2%	-6.1%	5.62µM*	-13.1%	-3.5%	-0.2
O=C(N/N=C/c1ccc(O)cc1)c1cccc(C(F)(F)F)c1	-13.3%	-8.1%	2.7%	-4.1%[10 µM]	-0.1%	2.2
O=C1c2ccccc2C(=O)N1OS(=O)(=O)c1ccccc1	.	.	15.8µM*	?	-0.8%	-0.5
COc1ccc(CN=C2NN=C(c3cccc(OC)c3)CS2)cc1	-6.7%	-7.3%	-22.8%	4.1%	-2.5%	-8.3
Oc1ccc(O)c2c1C1c3ccccc3C2c2ccccc21	.	.	20µM*	7.94µM*	-3.5%	0.1
Cc1nc(CN(C)Cc2nc(Cc3cccc(F)c3)no2)cs1	2.6%	19.8%	-13.0%	8.3%	0.3%	-1.0
COc1cccc(C(=O)NC2=NCCS2)c1	8.3%[57.1 µM]	24.4%[57.1 µM]	?	10µM*	-1.5%	0.4
CC(=O)NC(=S)Nc1ccc(NC(=O)c2cccs2)cc1	-6.4%	?	29.1%	44.0%	-2.9%	-3.9
S=C(NCCc1ccccc1)N/N=C/c1ccccc1Cl	-6.8%	3.3%[57.1 µM]	?	11.2µM*	1.6%	-0.6
NC(=O)CC(NC(=O)Cc1ccc(Cl)cc1)c1ccc(NC2CC3CCC2C3)c([N+](=O)[O-])c1 (stereo not drawn)	2.3%[57.1 µM]	0.6%[57.1 µM]	-5.3%	43.5%	.	3.3
O=C(NC(=S)Nc1ccc(S(=O)(=O)NC2CCCCC2)cc1)c1cccs1	2.8%[57.1 µM]	-59.5%	0.447µM*	1.12µM*	-1.7%	1.7
